ELG1 genotox = qHTS screen for small molecules that induce genotoxicity in human embryonic kidney (HEK293T) cells expressing luciferase-tagged ELG1; HEK293T ELG1-luciferase reporter, luminescence, 16 h; Potency, µM (doses to about 46 µM), for the others: at the highest dose activity change, positive = activation, most hits filed as activators; hit rate 1.3% among 330,000; AID 504466, 2011; further: % of control where 0% means no effect; nearly all actives have a fitted effect of over 60% in size
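DMSO vehicle served as control against compound-treated ELG1-luciferase HEK293T cells; exposure lasted 16 hr at 37 °C and 5% CO2, followed by ONE-Glo luminescence detection after 30 min.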
FLuc counter = qHTS profiling assay for firefly luciferase inhibitor/activator using purifed enzyme and Km concentrations of substrates (counterscreen for miR-21 project); hit rate 6.9% among 360,000; Potency, µM (top dose mostly 57.5 µM), for the others: at the highest dose activity change, negative = inhibition, actives largely listed as inhibitors; Luciferin 4-monooxygenase (Photinus pyralis), P08659; purified FLuc, Km substrates, luminescence inhibition;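 further: plate controls were vehicle for no effect and reference inhibitor for full effect; nearly all actives have a fitted effect of over 55% in size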
Target sequence (P08659 whole entry, looked up): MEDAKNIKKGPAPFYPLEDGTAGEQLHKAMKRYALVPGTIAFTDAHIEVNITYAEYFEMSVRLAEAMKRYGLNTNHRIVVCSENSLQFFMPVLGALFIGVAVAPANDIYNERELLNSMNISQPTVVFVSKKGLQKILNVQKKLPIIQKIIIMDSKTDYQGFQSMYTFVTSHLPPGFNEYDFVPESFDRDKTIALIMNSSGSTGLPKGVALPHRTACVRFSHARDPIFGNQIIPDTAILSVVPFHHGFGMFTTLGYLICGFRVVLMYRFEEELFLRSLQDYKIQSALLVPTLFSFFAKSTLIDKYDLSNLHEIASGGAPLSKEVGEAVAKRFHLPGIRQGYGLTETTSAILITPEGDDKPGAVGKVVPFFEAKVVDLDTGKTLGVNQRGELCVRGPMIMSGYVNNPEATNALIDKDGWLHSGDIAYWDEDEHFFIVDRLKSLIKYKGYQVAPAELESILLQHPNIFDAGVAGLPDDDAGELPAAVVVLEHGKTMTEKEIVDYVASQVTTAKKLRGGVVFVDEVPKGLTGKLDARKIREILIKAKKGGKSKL
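Purified P. pyralis luciferase, 10 nM final, with Km-level 10 uM D-luciferin and 10 uM ATP in 50 mM Tris acetate pH 7.5, 10 mM Mg acetate, 0.01% Tween-20, 0.05% BSA; 6-point qHTS titration about 60 µM downward; luminescence read.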
NPC1 prom act = qHTS Assay for NPC1 Promoter Activators. hit rate 2.4% among 320,000. Potency, µM (highest dose often 9.22 µM), without a hit: top-dose activation, hits mostly activators. Huh7 NPC1 promoter luciferase reporter, 24 h; further: % of control where 0% means no effect; nearly all actives have a fitted effect of over 60% in size
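Luminescence read-out of NPC1 promoter-driven luciferase in stably transfected Huh7 cells; compounds delivered in DMSO and left 24 h at 37C, 5% CO2, qHTS titration format.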
Rab9 promoter act = qHTS Assay for Rab9 Promoter Activators | Huh7 Rab9 promoter-luciferase reporter, luminescence, 24 h | Potency, µM (highest dose often 9.22 µM), without a hit: at the top dose activation, negative = inhibition, most hits filed as activators | hit rate 2.8% among 320,000 | AID 485297, 2010; further: % of control where 0% means no effect; nearly all actives have a fitted effect of over 60% in size
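Stable Rab9-luc Huh7, 1500 cells/well, 2 h settle; cmpd in DMSO, 24 h, 37 °C/5% CO2; luciferase reagent 10 min RT; luminescence.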
SMN2 splice enh = qHTS Assay for Enhancers of SMN2 Splice Variant Expression; HEK293 SMN2-luciferase splicing reporter, luminescence, 30-36 h; Potency, µM (series often up to 46.1 µM), for the others: top-dose activity change, positive = activation, actives largely listed as activators; hit rate 2.8% among 210,000; further: % of control where 0% means no effect; nearly all actives have a fitted effect of over 55% in size
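HEK293 cells carry an SMN2 […]–luciferase reporter in which exon 7 inclusion puts luciferase in frame. Cells were plated 10-12 h before compound addition, then incubated 30-36 h at 37C. ONE-Glo luminescence was read; sodium butyrate at 4.5 mM final served as control.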
KinaseGlo FLuc = Counterscreen for Luciferase (Kinase-Glo TM) Inhibition; Luciferin 4-monooxygenase (Photuris pensylvanica), Q27757; Kinase-Glo luciferase, ATP luminescence, 8 min; Potency, µM (top dose mostly 38.3 µM), without a hit: top-dose activity change, negative = inhibition, usual class: inhibitors; hit rate 0.28% among 200,000; AID 1379, 2008; further: on the % scale 0 is the no-effect control and ±100 the full control effect; nearly all actives have a fitted effect of over 60% in size
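Light output from Kinase-Glo luciferase with luciferin and 10 uM ATP in 50 mM imidazole pH 7.2, KCl, MgCl2, Tween 20, BSA; compound pin-delivered, 8-min ambient incubation, then luminescence read.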
An asterisk follows results filed as active; u = inconclusive; x = not tested or not shown; [ ] = another dose, or the depositor's remark. Hits are enriched below; roughly 7.5% of the tested compounds scored in any of these assays. The call rests on the fitted dose curve; in most records, active means well fitted curve in the direction sought with a large enough effect; inconclusive means small, poorly fitted or top-dose-only effect, or another doubt; inactive means no such curve, though single readings can be large; an effect the other way counts as inactive or inconclusive. Potency means the concentration at half of the fitted maximal effect.

SMILES	ELG1 genotox	FLuc counter	NPC1 prom act	Rab9 promoter act	SMN2 splice enh	KinaseGlo FLuc
CC1CCC(C(=O)O)([C@H](Br)C(=O)O)CC1 (some centres not stated)	x	x	x	x	-1%[9.22 µM]	0%[7.66 µM]
Cc1ccc(S(=O)(=O)NCCc2ccncc2)cc1[N+](=O)[O-]	-3%	-1%	-5%	-8%	x	x
CCOC(=O)C(CC)n1nnc2sc(-c3ccccc3)cc2c1=O (configuration not stated)	x	21µM*	x	x	-8%	x
COc1ccc(C=NNC(=O)c2ccccc2OCc2ccc(F)cc2)c(OC)c1	1%	x	x	x	x	x
COC(=O)c1c(NC(=O)CN2CCN(c3cccc(Cl)c3)CC2)sc(C)c1C	0%	7%	-2%	-2%	-27%	-1%
CCCCc1ccc(NC(=S)N2CCN(C)CC2)cc1	0%	15µM*	8%	-2%	x	x
Cc1ccc(S(=O)(=O)CC#CCOC(=O)c2ccc([N+](=O)[O-])cc2)cc1	12%	u	-15%	-3%	-51%	2%
C=CCNc1nc(-c2ccc(O)c(C(N)=O)c2)cs1	u	u	2%	4%	3%	-3%
COC(=O)CSc1nc2cc3c(cc2cc1C)OCCO3	1%	-15%	-10%	9%	1%	-1%
COc1ccccc1CNC(=O)Cn1nc(C)n2cccc2c1=O	x	-8%	x	x	x	x
N#C/C(=N\Nc1ccc(Cl)c(Cl)c1)C(=O)C1CC1	8%	27µM*	u	u	x	x
NC(=O)c1c(NC(=O)c2ccc(N3C(=O)CCC3=O)cc2)sc2c1CCCC2	8%	11µM*	1%	-3%	x	x
O=C(Nc1nccs1)c1ccc(-c2ccccc2Cl)o1	4.1µM*	2.4µM*	2.5µM*	2.5µM*	11µM*	-14%
N#Cc1c(-n2ncnc2-c2cccc(Br)c2)sc2c1CCCCC2	x	3.4µM*	x	x	-3%	x
C=CCn1cnc2c(sc3nc(C)cc(C)c32)c1=O	u	17µM*	6%	19%	x	x
COc1ccc(-c2cc(C(=O)OCC(=O)c3ccc(C)cc3)c3cccc(Cl)c3n2)cc1	x	-7%	x	x	-3%	x
COc1ccc(-n2nc(C(=O)NCC(=O)N3CCCC3)c3ccccc3c2=O)cc1Cl	-5%	8.5µM*	-2%	11%	x	x
O=C(N/N=C/c1ccccn1)c1cccc(NC(=O)c2ccccc2Cl)c1	9%	17µM*	3%	15%	x	x
Cc1ccc(NC(=O)C(=O)NCc2ccc(/C=N/NC(=O)c3c(C)nc4ccccn34)o2)cc1	2%	1.7µM*	-2%	-2%	u	-2%
COc1ccc(-n2ncc3c(NCCN4CCOCC4)ncnc32)cc1	15µM*	15µM*	28%	u	-8%	8%
COc1cccc(NC(=O)c2ccccc2-c2nc(-c3ccc(Cl)cc3)no2)c1	-3%	13µM*	9%	9%	-2%	-1%
CCOC(=O)c1sc(NC(=O)c2cccnc2)c(C#N)c1C	1%	12µM*	15%	13%	-18%	-2%
COc1ccc(OCc2cc(C(=O)NC(C)Cc3cccnc3)no2)c(Cl)c1 (configuration not stated)	2%	13µM*	15%	2%	x	x
COc1ccc(C(=O)NCCCNC(=O)c2ccccn2)cc1	2%	2%	1%	0%	x	x
Cc1ccc(S(=O)(=O)N(C)C)cc1NC(=O)COC(=O)c1ccc2c(c1)NC(=O)CS2	-8%	0%	-3%	-9%	x	x
SMILES	ELG1 genotox	FLuc counter	NPC1 prom act	Rab9 promoter act	SMN2 splice enh	KinaseGlo FLuc
Cc1cc(C)n2cc(COc3ccc4ccccc4c3)nc2n1	u	2.4µM*	1.8µM*	1.1µM*	13µM*	13%
CC(=O)Nc1ccc(S(=O)(=O)N2CCN(c3nc4ccccc4n3CC(C)C)CC2)cc1	-2%	-1%	-21%	-1%	x	x
Cc1onc(-c2ccccc2)c1C(=O)N/N=C/c1c(F)cccc1Cl	-5%	4%	-2%	1%	x	x
COc1cccc(OC)c1C(=O)Nc1cccc(-c2ccc3nncn3n2)c1	17%	-1%	-7%	-10%	26%	1%
O=C(Nc1ccccc1)N1CCc2ccccc21	9.2µM*	21µM*	1.6µM*	1µM*	14µM*	u
CC(=O)N1CC(C)Sc2ccc(S(=O)(=O)NC(C)c3ccccc3)cc21 (configuration not stated)	-8%	2%	-2%	-8%	x	x
NC(=O)c1c(NC(=O)c2cccnc2)sc2c1CCCCC2	u	1.7µM*	2.2µM*	2.5µM*	x	x
Fc1ccc2nc(Nc3nc4cc5c(cc4s3)OCCO5)sc2c1	u	u	2.8µM*	2.8µM*	u	-1%
Cc1ccc(SCC(=O)c2ccc[nH]2)cc1	u	24µM*	u	u	u	-2%
Cc1ccc(NC(=O)CSc2nnc(NC(=O)c3ccc(S(=O)(=O)N4CCOCC4)cc3)s2)cc1	12%	2.7µM*	4%	19%	u	0%
O=C1C[C@H]2[C@H](CO)[C@@H](OC(=O)c3ccc(-c4ccccc4)cc3)C[C@H]2O1	16%	5.4µM*	u	u	x	x
CN(C)/N=C/C=C1\CC/C(=C\c2ccc(Br)cc2)C1=O	u	u	17%	u	1%	0%
O=C(c1ccc2c(c1)OCO2)N1CCCC1	-1%	-8%	2%	6%	-2%	-2%
CCNC(=O)CCCOc1ccc(Cl)cc1Cl	u	u	3%	6%	4%	-1%
CCCC[C@@H]1C[C@H]1C(NC(=O)c1cccs1)c1ccccc1C(F)(F)F (some centres not stated)	x	x	x	x	-49%	-1%
O=C(Cc1ccccc1)NCC(=O)OCC(=O)c1ccccc1Cl	3%	5%	-2%	0%	7%	-2%
CCn1cnc2cc(NCc3nc4ccccc4n3Cc3ccccc3)ccc21	u	5.4µM*	3.5µM*	2.8µM*	u	-10%
CCCCOc1cccc(C(=O)Nc2ccc(NC(=O)c3cccs3)cc2)c1	18%	-2%	-8%	-5%	x	x
Cc1ccc(-c2cn(-c3cccc(Cl)c3)c(S(=O)(=O)CC(=O)Nc3ccccc3F)n2)cc1	x	u	x	x	13µM*	x
CC(OC(=O)CC1CCCCC1)C(=O)Nc1cccc(C#N)c1 (configuration not stated)	-5%	1%	0%	-4%	x	x
